Drawing on the supplement of paper PMC10849652, this text covers log2 fold change for 37 targets.

Targets with a hit are over-represented here; the source holds about 7,900 in all. About 0.6% of all pairs of compound and target were hits. A number with no mark means an inactive call.

UniProt P62191, sequence (P62191 whole entry, looked up): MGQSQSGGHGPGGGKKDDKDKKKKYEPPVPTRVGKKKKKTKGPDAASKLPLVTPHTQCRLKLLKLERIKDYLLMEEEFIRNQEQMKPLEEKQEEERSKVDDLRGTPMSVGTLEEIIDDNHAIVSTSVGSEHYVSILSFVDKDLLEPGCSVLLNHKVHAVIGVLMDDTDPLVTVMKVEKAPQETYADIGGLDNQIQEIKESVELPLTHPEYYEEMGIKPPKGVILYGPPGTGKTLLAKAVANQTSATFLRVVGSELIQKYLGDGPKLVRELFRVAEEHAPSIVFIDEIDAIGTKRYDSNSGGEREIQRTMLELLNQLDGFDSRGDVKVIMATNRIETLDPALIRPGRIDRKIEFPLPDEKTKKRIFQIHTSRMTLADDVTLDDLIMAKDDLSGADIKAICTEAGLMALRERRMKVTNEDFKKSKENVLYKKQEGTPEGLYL
UniProt O95453, sequence (O95453 whole entry, looked up): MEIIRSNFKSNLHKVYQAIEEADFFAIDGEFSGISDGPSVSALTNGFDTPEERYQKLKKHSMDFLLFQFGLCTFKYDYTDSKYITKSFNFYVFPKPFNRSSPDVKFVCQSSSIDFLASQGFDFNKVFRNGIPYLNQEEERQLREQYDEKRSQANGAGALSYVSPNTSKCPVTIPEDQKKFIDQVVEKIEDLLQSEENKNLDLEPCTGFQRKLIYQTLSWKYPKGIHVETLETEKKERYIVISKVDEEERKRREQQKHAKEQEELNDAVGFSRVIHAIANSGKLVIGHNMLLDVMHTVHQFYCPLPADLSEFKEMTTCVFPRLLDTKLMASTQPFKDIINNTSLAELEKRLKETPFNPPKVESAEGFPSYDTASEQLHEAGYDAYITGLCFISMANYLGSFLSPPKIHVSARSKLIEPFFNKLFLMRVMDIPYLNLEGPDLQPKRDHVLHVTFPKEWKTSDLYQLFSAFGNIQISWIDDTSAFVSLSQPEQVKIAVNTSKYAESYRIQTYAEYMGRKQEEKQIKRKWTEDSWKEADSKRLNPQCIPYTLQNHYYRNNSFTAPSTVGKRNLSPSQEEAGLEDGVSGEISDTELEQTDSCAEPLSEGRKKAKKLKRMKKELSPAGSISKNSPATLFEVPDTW
UniProt Q9H814, sequence (Q9H814 whole entry, looked up): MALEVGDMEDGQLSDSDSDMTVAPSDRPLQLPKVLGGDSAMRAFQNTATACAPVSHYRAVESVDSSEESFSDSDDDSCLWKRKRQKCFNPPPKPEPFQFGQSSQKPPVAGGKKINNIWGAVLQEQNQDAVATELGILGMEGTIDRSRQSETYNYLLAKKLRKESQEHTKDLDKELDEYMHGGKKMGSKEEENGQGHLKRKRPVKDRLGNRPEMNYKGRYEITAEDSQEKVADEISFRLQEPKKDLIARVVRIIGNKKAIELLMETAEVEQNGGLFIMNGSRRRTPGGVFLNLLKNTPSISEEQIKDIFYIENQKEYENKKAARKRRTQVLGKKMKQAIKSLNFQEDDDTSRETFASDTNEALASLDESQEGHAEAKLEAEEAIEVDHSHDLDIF
UniProt Q6P4A8, sequence (Q6P4A8 whole entry, looked up): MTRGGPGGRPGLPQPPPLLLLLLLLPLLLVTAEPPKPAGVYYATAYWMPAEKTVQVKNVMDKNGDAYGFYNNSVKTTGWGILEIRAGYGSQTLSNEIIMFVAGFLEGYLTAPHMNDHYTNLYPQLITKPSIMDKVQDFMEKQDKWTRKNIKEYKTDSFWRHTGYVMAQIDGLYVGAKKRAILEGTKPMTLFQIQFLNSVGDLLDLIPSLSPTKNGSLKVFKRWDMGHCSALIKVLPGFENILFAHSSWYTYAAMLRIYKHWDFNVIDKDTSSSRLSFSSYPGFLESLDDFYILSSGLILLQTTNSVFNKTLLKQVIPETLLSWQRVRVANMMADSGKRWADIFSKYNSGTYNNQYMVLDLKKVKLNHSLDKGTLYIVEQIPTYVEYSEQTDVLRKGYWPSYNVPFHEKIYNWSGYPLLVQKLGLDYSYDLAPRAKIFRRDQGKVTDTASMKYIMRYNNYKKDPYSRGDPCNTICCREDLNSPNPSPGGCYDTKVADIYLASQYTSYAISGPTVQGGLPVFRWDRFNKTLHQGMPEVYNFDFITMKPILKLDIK
UniProt P10644, sequence (P10644 whole entry, looked up): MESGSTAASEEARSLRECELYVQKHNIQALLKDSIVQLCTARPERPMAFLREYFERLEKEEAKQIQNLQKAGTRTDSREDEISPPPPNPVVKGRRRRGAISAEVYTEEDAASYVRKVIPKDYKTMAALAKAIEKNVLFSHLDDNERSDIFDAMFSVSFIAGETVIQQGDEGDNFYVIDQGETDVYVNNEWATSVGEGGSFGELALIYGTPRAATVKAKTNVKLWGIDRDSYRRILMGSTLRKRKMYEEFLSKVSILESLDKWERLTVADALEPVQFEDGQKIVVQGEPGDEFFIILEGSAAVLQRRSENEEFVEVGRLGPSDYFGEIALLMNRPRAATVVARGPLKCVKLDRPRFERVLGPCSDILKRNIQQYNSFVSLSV
UniProt P15735, sequence (P15735 whole entry, looked up): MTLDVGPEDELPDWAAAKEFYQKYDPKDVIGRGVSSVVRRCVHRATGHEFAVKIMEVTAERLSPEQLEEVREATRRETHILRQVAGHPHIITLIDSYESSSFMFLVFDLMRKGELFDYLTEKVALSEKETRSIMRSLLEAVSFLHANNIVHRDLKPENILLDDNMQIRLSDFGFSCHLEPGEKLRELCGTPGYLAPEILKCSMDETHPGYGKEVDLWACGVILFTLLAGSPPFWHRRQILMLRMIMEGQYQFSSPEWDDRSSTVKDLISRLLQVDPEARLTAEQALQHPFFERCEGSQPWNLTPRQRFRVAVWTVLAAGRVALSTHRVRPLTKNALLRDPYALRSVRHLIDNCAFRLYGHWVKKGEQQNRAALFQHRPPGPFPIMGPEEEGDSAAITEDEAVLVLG
UniProt Q13131, sequence (Q13131 whole entry, looked up): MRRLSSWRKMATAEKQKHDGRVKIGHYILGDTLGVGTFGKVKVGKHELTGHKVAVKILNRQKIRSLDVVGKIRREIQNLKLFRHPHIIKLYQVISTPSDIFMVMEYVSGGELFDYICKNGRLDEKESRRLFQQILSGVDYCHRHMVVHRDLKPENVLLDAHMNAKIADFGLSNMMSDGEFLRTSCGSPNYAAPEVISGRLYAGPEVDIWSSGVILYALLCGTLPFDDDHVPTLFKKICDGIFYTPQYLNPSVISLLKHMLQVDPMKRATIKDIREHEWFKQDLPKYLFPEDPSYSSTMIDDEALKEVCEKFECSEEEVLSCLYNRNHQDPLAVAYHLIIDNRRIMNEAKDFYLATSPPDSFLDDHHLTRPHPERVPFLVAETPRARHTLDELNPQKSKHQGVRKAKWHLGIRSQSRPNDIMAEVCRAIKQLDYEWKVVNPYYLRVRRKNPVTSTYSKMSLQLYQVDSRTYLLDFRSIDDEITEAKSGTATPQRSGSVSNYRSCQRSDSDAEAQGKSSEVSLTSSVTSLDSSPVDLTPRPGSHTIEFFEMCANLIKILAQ
UniProt Q8N4L2, sequence (Q8N4L2 whole entry, looked up): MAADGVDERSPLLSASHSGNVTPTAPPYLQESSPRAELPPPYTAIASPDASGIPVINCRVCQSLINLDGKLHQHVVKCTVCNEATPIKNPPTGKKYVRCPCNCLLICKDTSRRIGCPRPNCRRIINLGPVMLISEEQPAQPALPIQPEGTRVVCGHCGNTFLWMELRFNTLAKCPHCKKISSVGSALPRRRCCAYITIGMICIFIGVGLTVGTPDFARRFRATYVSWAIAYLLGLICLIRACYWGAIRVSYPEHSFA
UniProt Q6L8Q7, sequence (Q6L8Q7 whole entry, looked up): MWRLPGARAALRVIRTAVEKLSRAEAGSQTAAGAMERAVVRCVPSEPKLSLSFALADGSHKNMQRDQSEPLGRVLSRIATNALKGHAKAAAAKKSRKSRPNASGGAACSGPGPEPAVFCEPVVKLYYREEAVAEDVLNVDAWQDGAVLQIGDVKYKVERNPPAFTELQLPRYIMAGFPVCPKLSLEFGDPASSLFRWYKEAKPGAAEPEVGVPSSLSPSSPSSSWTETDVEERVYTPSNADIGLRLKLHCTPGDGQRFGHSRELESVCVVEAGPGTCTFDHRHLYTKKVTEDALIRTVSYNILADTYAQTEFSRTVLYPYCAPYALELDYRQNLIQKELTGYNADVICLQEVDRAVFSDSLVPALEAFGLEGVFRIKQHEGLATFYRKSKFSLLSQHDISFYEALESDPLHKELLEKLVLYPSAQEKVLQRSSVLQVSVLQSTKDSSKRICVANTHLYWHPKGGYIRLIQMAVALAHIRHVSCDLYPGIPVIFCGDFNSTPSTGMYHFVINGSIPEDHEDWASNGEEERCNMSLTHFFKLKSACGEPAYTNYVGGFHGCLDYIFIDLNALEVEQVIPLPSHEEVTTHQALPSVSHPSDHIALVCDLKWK
UniProt Q9Y478, sequence (Q9Y478 whole entry, looked up): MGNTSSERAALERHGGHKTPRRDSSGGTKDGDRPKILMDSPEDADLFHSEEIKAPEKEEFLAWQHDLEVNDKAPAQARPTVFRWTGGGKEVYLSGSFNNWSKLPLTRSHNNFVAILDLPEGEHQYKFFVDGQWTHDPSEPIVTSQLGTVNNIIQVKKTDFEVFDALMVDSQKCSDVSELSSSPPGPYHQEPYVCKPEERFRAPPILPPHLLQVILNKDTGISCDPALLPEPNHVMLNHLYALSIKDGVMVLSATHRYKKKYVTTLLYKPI
UniProt P43686, sequence (P43686 whole entry, looked up): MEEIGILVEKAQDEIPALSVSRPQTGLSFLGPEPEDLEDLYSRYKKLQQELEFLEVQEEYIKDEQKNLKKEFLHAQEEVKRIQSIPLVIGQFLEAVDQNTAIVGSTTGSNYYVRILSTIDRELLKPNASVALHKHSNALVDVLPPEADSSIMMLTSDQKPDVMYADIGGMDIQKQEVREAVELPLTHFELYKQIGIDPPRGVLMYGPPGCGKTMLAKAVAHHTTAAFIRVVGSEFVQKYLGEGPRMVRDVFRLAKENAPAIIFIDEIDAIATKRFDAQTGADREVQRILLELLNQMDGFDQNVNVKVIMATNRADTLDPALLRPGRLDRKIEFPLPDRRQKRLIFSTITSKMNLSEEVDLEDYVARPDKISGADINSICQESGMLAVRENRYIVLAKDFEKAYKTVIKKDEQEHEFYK

Compound in one experiment: CC(C)N(C[C@H]1O[C@@H](n2cnc3c(N)ncnc32)[C@H](O)[C@@H]1O)[C@H]1C[C@@H](CCc2nc3cc(C(C)(C)C)ccc3[nH]2)C1 [pinometostat]
In words: log2 fold change, soluble protein after heating vs DMSO (PISA); higher = thermal stabilisation; K562 cells, 10 uM, 30 min; active = over 0.2 and 3.5 SD of the protein, either way, in both replicates (recomputed). An outline of the steps:
(§1)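 Values are thermal stability changes relative to control samples and are taken from duplicates. They are stated as log2 fold changes. Before quantification by TMTpro 16plex LC-MS/MS with equalised channel sums, K562 cells at 2×10^6 cells/mL were treated with 10 μM compound for 30 min, heated in aliquots for 3 min across 48°C-58°C, pooled, extracted in PBS with 0.5% NP-40 at 4°C, and centrifuged at 21,000xg for 90 min to give the soluble supernatant.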
For POLR3B (UniProt Q9NW08), the log2 fold change is 0.115.

As to PHKG2 (UniProt P15735), the log2 fold change is 0.054. Still for that read-out and setting: next, POLR2D (UniProt O15514): -0.026; PRKAB1 (UniProt Q9Y478): -0.048; PRKAA1 isoform 2 (UniProt Q13131): -0.014. Same read-out and setting: the figure for PSMC4 (UniProt P43686) is 0.025; for PRKAR1A (UniProt P10644) it is 0.131.

Take PIK3R1 (UniProt P27986): the log2 fold change was 0.083. Regarding PHAX (UniProt Q9H814), the log2 fold change was 0.016. On to PIP4P2 (UniProt Q8N4L2), for which the log2 fold change is 0.012.

As for PLBD1 (UniProt Q6P4A8), the log2 fold change is 0.057. On to PSMC1 (UniProt P62191), for which the log2 fold change is 0.032. On the same count and under the same terms, the figure for PDE12 (UniProt Q6L8Q7) is -0.031; for PARN (UniProt O95453) it is -0.018.

Compound in another experiment: CC1=C(C(CC(=O)N1)C2=CC=C(C=C2)C(F)(F)F)C(=O)NC3=C(C=C4C(=C3)C=NN4)F
The description is as above. The method, boiled down:
as §1
With PSMC2 (UniProt P35998), the log2 fold change was 0.039.

With PSMB6 (UniProt P28072), the log2 fold change is 0.046. The same measure, in the same setting: next, PRKD2 isoform 3 (UniProt Q9BZL6): 0.192; QKI (UniProt Q96PU8): 0.046. Still for that read-out and setting: next, PKN1 isoform 2 (UniProt Q16512): -0.002; PRPF38B (UniProt Q5VTL8): -0.007. Same read-out and setting: next, PTPN12 (UniProt Q05209): -0.004.

For the target PDCD6 (UniProt O75340), the log2 fold change is 0.014. Same read-out and setting: the figure for PPOX (UniProt P50336) is -0.095; for POP1 (UniProt Q99575) it is 0.008; for PIKFYVE (UniProt Q9Y2I7) it is 0.034. On the same count and under the same terms, the figure for PPP1R35 (UniProt Q8TAP8) is 0.049. On the same count and under the same terms, next, PSMB4 (UniProt P28070): 0.013. With PLIN2 (UniProt Q99541), the log2 fold change was -0.031. As for PCNT (UniProt O95613), the log2 fold change was 0.077.

On to PSMD13 (UniProt Q9UNM6), for which the log2 fold change is 0.049. Same read-out and setting: the figure for PEA15 isoform 2 (UniProt Q15121) is 0.007. The same measure, in the same setting: next, PARG (UniProt Q86W56): 0.001; PDLIM7 (UniProt Q9NR12): 0.004; PEX13 (UniProt Q92968): 0.003.

In the case of PRKCD (UniProt Q05655), the log2 fold change is -0.024. On the same count and under the same terms, next, PSMC5 (UniProt P62195): 0.037. Still for that read-out and setting: the figure for PCBP1 (UniProt Q15365) is 0.023; for POLR3B (UniProt Q9NW08) it is -0.035; for PHKG2 (UniProt P15735) it is -0.041. On the same count and under the same terms, the figure for POLR2D (UniProt O15514) is -0.02; for PRKAB1 (UniProt Q9Y478) it is 0.036. Consider PRKAA1 isoform 2 (UniProt Q13131), for which the log2 fold change is 0.022. Take PSMC4 (UniProt P43686): the log2 fold change was 0.02. Same read-out and setting: the figure for PRKAR1A (UniProt P10644) is -0.084; for PIK3R1 (UniProt P27986) it is 0.004. On to PHAX (UniProt Q9H814), for which the log2 fold change was 0.071. On the same count and under the same terms, the figure for PIP4P2 (UniProt Q8N4L2) is 0.028. With PLBD1 (UniProt Q6P4A8), the log2 fold change was -0.019. Still for that read-out and setting: next, PSMC1 (UniProt P62191): 0.031. With PDE12 (UniProt Q6L8Q7), the log2 fold change is 0.01.

In the case of PARN (UniProt O95453), the log2 fold change was 0.01.
